“And” between values parts separate entries of the source, which are not always exact repeats. Equal values may be shown once. Inconclusive results are not listed. A structure can be active in one record and inactive in another. The source made the active and inactive calls. Rule for the calls: active = hit-call score of the fitted dose curve at least 0.9, where 1 is the maximum; inconclusive = response in the unintended direction; inactive = score below 0.9.
Legend:
[1] = target: bovine Estrogen Receptor (ER), ESR1 (gene 407238) (UniProt P49884); experiment: NVS_NR_bER: NovaScreen (NVS) Nuclear Receptor Binding Assay for bovine Estrogen Receptor (ER) (AID 2283345);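 note: actives lower the bound radioligand count which means they displace the ER ligand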
bovine Estrogen Receptor (ER), ESR1 (gene 407238), sequence (P49884 whole entry, looked up): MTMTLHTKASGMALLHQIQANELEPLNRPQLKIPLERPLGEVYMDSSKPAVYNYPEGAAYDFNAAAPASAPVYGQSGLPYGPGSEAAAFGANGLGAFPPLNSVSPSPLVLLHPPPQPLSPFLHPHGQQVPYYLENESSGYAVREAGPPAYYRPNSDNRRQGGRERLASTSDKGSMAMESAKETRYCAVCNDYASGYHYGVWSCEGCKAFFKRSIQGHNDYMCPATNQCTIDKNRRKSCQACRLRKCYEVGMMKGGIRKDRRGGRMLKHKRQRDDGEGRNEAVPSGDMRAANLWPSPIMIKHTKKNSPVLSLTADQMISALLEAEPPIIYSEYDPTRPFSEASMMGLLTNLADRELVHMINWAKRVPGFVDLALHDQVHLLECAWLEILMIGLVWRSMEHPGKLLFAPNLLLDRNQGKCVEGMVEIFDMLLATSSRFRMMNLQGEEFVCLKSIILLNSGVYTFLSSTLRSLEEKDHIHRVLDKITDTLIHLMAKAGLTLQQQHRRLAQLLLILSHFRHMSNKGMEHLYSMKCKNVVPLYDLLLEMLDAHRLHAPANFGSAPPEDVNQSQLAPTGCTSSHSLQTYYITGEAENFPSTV
Method in brief: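 Displacement of a radioligand from estrogen receptor in bovine uterine membrane preparations; scintillation signal taken at 18 hours, DMSO as baseline. Single-concentration duplicates (25 uM) preceded concentration-response follow-up of actives.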

[2] = target: Estrogen receptor (Homo sapiens) (UniProt P03372); experiment: OT_ER_ERaERa_1440: Odyssey Thera (OT) 24-hour HEK293T Protein-Complementation Assay for Estrogen Receptor-alpha/-alpha Homodimer (AID 2283349);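 note: hits raise fluorescence above DMSO for agonists and antagonists alike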
Estrogen receptor (Homo sapiens), sequence (P03372 whole entry, looked up, the tested form may be a part): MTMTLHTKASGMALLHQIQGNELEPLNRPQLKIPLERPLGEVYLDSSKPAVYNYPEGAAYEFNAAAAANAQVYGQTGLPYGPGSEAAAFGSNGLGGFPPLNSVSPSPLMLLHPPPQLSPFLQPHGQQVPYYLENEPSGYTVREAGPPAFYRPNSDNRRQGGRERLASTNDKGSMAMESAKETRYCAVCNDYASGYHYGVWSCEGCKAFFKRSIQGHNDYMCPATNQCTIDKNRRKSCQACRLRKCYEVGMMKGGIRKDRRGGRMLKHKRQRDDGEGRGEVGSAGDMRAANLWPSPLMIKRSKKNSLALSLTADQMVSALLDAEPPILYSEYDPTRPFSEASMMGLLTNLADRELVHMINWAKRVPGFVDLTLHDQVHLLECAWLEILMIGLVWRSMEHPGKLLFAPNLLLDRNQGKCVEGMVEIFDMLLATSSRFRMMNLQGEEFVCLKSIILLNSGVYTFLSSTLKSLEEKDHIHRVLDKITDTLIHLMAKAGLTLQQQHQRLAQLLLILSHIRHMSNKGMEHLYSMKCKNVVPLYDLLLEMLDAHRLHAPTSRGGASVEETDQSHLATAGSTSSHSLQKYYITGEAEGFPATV
Method in brief: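 Protein-fragment complementation between two human ERα ligand-binding domains (aa 310-547) in stably transfected HEK293T cells was monitored after 24 h treatment, using fluorescence intensity relative to vehicle controls.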

[3] = target: Bile acid receptor (Homo sapiens) (UniProt Q96RI1); experiment: NVS_NR_hFXR_Antagonist: NovaScreen (NVS) Nuclear Receptor Binding Assay for human Farnesoid X Receptor Antagonism (FXR) (AID 2283350)
Bile acid receptor (Homo sapiens), sequence (Q96RI1 whole entry, looked up): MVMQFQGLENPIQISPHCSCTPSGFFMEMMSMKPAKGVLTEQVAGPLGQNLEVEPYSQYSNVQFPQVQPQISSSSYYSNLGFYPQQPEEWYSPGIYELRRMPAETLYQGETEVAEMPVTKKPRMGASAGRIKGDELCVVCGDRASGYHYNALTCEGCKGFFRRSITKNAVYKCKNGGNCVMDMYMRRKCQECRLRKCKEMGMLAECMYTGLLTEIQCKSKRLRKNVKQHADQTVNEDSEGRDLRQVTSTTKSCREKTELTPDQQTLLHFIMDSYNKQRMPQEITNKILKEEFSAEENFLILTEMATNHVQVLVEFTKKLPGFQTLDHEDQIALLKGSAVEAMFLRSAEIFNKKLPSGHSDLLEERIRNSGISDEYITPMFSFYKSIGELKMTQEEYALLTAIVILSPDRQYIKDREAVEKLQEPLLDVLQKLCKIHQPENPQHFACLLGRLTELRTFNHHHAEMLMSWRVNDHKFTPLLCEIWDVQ
Method in brief: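 Cell-free TR-FRET ligand-binding read-out on human FXR (NR1H4) in antagonist mode, measured 1 h after dosing. Primary screen in duplicate at 25 uM, actives retested in concentration series; signal loss scored versus DMSO.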

[4] = target: Estrogen receptor (Homo sapiens) (UniProt P03372); experiment: OT_ER_ERaERa_0480: Odyssey Thera (OT) 8-hour HEK293T Protein-Complementation Assay for Estrogen Receptor-alpha/-alpha Homodimer (AID 2283351);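 note: rise in fluorescence from reassembled reporter fragments on ERα LBD homodimer in nucleus or whole cell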
Method in brief: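 The readout is complementation of fragments fused to the human ER alpha ligand-binding domain (aa 310-547), stably expressed in HEK293T cells. After 8 h of exposure, the increase in nuclear/cytoplasmic fluorescence was measured by laser scanning cytometry and fitted relative to DMSO.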

[5] = target: human Constitutive Androstane Receptor (CAR), NR1I3 (gene 9970) (UniProt Q14994); experiment: NVS_NR_hCAR_Antagonist: NovaScreen (NVS) Nuclear Receptor Binding Assay for human Constitutive Androstane Receptor Antagonism (CAR) (AID 2283344)
human Constitutive Androstane Receptor (CAR), NR1I3 (gene 9970), sequence (Q14994 whole entry, looked up): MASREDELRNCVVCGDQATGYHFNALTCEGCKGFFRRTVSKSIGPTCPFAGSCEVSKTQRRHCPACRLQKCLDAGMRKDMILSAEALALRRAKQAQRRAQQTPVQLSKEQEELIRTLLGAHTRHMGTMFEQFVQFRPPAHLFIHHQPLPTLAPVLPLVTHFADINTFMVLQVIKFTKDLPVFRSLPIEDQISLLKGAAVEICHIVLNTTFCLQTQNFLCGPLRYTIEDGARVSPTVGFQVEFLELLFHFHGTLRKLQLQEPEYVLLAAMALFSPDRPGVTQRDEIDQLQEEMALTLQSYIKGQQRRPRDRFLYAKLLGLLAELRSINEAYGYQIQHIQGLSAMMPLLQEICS
Method in brief: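 Cell-free TR-FRET binding read 1 h after dosing, antagonist mode; loss of signal versus DMSO baseline. Primary screen in duplicate at a single 25 uM; actives retested in concentration series.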

[6] = target: Androgen Receptor/SRC-1 Co-activator, AR (gene 367) (UniProt P10275); experiment: OT_AR_ARSRC1_0960: Odyssey Thera (OT) 16-hour HEK293T Protein-Complementation Assay for Androgen Receptor/SRC-1 Co-activator (AID 2283353);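 note: actives raise the signal above DMSO so potency reflects increased AR and SRC-1 complex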
Androgen Receptor/SRC-1 Co-activator, AR (gene 367), sequence (P10275 whole entry, looked up, the tested form may be a part): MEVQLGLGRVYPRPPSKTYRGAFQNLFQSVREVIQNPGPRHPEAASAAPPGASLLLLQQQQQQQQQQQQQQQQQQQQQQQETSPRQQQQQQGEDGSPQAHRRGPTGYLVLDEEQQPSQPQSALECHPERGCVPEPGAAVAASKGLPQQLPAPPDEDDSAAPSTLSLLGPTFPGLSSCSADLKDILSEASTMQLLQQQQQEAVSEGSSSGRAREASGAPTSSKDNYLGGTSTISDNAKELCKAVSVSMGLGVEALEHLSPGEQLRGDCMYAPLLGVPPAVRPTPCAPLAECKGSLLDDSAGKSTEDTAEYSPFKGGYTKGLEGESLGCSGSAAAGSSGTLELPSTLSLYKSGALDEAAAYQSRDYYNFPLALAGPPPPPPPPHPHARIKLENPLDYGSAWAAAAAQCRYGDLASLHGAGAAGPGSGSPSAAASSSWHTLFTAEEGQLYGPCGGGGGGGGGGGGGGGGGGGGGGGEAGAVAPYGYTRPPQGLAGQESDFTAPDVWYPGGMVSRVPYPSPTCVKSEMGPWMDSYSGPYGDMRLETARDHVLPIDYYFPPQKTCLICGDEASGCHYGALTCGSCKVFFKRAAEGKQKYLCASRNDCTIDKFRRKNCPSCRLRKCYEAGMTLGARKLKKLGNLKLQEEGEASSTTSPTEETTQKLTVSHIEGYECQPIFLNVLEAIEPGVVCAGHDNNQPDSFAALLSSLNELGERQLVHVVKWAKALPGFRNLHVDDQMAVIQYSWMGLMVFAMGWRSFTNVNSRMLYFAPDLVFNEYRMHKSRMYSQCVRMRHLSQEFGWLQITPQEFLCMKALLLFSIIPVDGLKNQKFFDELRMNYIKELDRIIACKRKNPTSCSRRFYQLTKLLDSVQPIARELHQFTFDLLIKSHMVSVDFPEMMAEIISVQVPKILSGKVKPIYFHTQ
Method in brief: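 HEK293T cells stably expressing AR and SRC-1 fused to Venus YFP fragments, imaged 16 h after dosing. Nuclear/cytoplasmic fluorescence ratio at 488 nm from at least 400 cells per image; gain of signal relative to DMSO.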

[7] = target: Androgen Receptor/SRC-1 Co-activator, AR (gene 367) (UniProt P10275); experiment: OT_AR_ARSRC1_0480: Odyssey Thera (OT) 8-hour HEK293T Protein-Complementation Assay for Androgen Receptor/SRC-1 Co-activator (AID 2283354);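 note: hits raise the complementation signal above DMSO so AC50 marks enhancers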
Method in brief: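 Measures AR/SRC-1 binding by Venus YFP fragment complementation in HEK293T stable lines at 8 h post-dose. Imaging quantifies the 488nm nucleus/cytoplasm ratio in ≥400 cells; DMSO defines baseline.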

[8] = target: rat Mineralocorticoid Receptor (MR), Nr3c2 (gene 25672) (UniProt P22199); experiment: NVS_NR_rMR: NovaScreen (NVS) Nuclear Receptor Binding Assay for rat Mineralocorticoid Receptor (MR) (AID 2283355)
rat Mineralocorticoid Receptor (MR), Nr3c2 (gene 25672), sequence (P22199 whole entry, looked up): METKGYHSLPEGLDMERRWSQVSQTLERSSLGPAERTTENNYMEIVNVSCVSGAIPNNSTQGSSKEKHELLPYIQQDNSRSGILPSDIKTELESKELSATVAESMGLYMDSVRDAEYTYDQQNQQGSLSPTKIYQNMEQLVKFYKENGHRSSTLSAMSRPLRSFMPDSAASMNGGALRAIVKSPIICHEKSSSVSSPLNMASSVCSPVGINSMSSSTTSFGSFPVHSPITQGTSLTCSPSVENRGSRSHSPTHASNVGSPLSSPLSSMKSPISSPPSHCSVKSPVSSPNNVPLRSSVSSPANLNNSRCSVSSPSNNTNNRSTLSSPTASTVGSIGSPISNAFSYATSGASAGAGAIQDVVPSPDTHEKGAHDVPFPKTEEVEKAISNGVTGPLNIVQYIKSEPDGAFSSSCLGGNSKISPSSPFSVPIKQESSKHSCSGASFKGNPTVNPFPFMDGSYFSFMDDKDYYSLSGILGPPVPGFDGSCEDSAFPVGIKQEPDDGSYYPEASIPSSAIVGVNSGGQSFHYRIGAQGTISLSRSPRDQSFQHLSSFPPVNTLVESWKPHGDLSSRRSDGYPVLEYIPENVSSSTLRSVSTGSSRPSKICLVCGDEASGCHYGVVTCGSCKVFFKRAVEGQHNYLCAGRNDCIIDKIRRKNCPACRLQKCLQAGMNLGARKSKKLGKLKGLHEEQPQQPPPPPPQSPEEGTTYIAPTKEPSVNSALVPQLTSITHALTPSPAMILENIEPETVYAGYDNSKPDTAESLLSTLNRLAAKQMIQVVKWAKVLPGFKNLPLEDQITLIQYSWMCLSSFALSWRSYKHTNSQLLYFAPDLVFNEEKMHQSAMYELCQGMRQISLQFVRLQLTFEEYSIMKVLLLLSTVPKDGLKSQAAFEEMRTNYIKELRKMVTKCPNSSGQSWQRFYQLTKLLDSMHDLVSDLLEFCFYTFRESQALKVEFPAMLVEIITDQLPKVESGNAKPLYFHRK
Protocol: (§1) NVS_NR_rMR is a biochemical, single-readout assay that uses extracted gene-proteins from Adrenalectomized rat brain supernatant in a tissue-based cell-free assay. Measurements were taken 24 hours after chemical dosing in a 96-well plate.NVS_NR_rMR is one of one assay component(s) measured or calculated from the NVS_NR_rMR assay. It is designed to make measurements of radioligand binding, a form of binding reporter, as detected with scintillation counting signals by Lysate-based radiodetection technology.Data from the assay component NVS_NR_rMR was analyzed into 1 assay endpoint. This assay endpoint, NVS_NR_rMR, was analyzed in the positive analysis fitting direction relative to DMSO as the negative control and baseline of activity. Using a type of binding reporter, loss-of-signal activity can be used to understand changes in the binding as they relate to the gene Nr3c2. Furthermore, this assay endpoint can be referred to as a primary readout, because the performed assay has only produced 1 assay endpoint. To generalize the intended target to other relatable targets, this assay endpoint is annotated to the nuclear receptor intended target family, where the subfamily is steroidal.
(§2) Binding assays used specific radioligands (tritiated, iodinated) with non-radioactive competitive displacement ligands in agonist or antagonist protocols (as indicated) and various reference compounds and inhibitors to titrate specific binding to receptors and transporters. Most enzyme assays (CYPs, kinases, phosphatases, proteases, HDACs) used recombinant protein and specific substrates (fluorescence mostly, some colorimetric and radioactive) and inhibitors, followed by a biochemical separation of substrate and product. All assays for the biochemical HTS were initially run in duplicate at a single concentration (10 uM for CYP450 assays and 25 uM for all others). […] Each assay was run with positive and negative controls, and concurrent controls on every plate. The follow-up (secondary) screen tested active chemical-pairs in concentration series, as well as a few additional assays not tested in the primary screen, some selected negative inactives, and several cases re-run in the concentration series for confirmatory purposes.

[9] = system: NCBI gene 100848466; experiment: NVS_NR_bPR: NovaScreen (NVS) Nuclear Receptor Binding Assay for bovine Progextron Receptor (PR) (AID 2283343);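 note: actives lower bound radioligand signal below DMSO meaning displacement of the label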
Protocol: as §1, with “NVS_NR_bPR” for “NVS_NR_rMR”, “Bovine uterine membranes” for “Adrenalectomized rat brain supernatant”, “18” for “24”, “plate.NVS_NR_bPR” for “plate.NVS_NR_rMR”, “NVS_NR_bPR,” for “NVS_NR_rMR,”, “PGR.” for “Nr3c2.”
as §2

[10] = target: Estrogen receptor (Homo sapiens) + Estrogen receptor beta (Homo sapiens) (UniProt P03372+Q92731); experiment: OT_ER_ERaERb_0480: Odyssey Thera (OT) 8-hour HEK293T Protein-Complementation Assay for Estrogen Receptor-alpha/-beta Heterodimer (AID 2283352)
Estrogen receptor (Homo sapiens) + Estrogen receptor beta (Homo sapiens), sequence (P03372 whole entry, looked up, the tested form may be a part): as the sequence (P03372 whole entry, looked up, the tested form may be a part) above
Estrogen receptor (Homo sapiens) + Estrogen receptor beta (Homo sapiens), sequence (Q92731 whole entry, looked up, the tested form may be a part): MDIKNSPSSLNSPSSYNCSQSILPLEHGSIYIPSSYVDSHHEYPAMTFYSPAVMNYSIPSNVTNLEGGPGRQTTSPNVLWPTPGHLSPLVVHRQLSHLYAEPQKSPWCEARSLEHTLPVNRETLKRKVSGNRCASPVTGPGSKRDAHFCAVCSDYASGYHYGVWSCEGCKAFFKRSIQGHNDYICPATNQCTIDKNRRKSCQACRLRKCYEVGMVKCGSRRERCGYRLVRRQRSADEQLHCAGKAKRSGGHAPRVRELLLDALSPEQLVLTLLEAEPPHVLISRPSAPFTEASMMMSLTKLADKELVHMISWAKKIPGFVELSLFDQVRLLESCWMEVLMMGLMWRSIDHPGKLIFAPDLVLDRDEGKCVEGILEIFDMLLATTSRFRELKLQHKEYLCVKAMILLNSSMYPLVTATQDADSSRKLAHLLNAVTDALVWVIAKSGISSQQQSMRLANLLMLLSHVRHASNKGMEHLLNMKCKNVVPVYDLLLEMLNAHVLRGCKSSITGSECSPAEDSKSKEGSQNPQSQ
Method in brief: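 Human HEK293T cells were treated for 8 hours and receptor heterodimerisation was detected through reconstitution of a fluorescent reporter split between ER-alpha and ER-beta ligand-binding domains. Activity was analysed as gain of signal against DMSO.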

Measured: AC50

CN1CCN(c2ccccc2/C=C2\SCCN(c3ccc(Cl)c(Cl)c3)C2=O)CC1
inactive: [1] | [2] | [3] | [4]

CCC(=C(c1ccc(O)cc1)c1ccc(OCCN(C)C)cc1)c1ccccc1
active: [5] 18.2 µM | [6] 19.8 µM and 20.2 µM and 19.2 µM | [7] 46.8 µM and 46.2 µM and 46.6 µM
inactive: [3] | [6] | [7] | [8]

c1ccc2cc3c(ccc4ccccc43)cc2c1
inactive: [1] | [2] | [3] | [4]

CCCCCCCCCCCCc1ccccc1S(=O)(=O)O
active: [9] 17.1 µM | [5] 10.9 µM | [1] 39.1 µM | [3] 12.2 µM
inactive: [2] | [4] | [6] | [7] | [8]

C=C(C)C(=O)OCCC(F)(F)C(F)(F)C(F)(F)C(F)(F)C(F)(F)C(F)(F)F
inactive: [1] | [2] | [4] | [10]

Cc1cc(CCN2CCN(c3nsc4ccccc34)CC2)cc2c1NC(=O)CC2(C)C
inactive: [1] | [2] | [4] | [10]
active: [6] 12.6 µM | [7] 15.4 µM

Oc1cc2ccccc2c2ccccc12
inactive: [1] | [2] | [4]
active: [9] 18 µM | [6] 7.07 µM | [7] 8.63 µM

O=C1OC2(c3ccccc31)c1cc(Br)c(O)c(Br)c1Oc1c2cc(Br)c(O)c1Br
inactive: [1]
active: [2] 62.2 µM | [4] 88.3 µM | [10] 78.2 µM

C#C[C@]1(O)CC[C@H]2[C@@H]3CCC4=CC(=O)CC[C@@H]4[C@H]3CC[C@@]21C
inactive: [1] | [2] | [4] | [10]
active: [9] 0.0183 µM | [8] 0.5 µM

O=C(OCCOCCOC(=O)c1ccccc1)c1ccccc1
inactive: [5] | [2] | [3] | [4]

CC1=C(/C=C/C(C)=C/C=C/C(C)=C/C(=O)O)C(C)(C)CCC1
inactive: [1] | [2] | [4]

CC#C[C@]1(O)CC[C@H]2[C@@H]3CCC4=CC(=O)CCC4=C3[C@@H](c3ccc(N(C)C)cc3)C[C@@]21C
active: [9] 0.00874 µM | [1] 10 µM and 16.2 µM and 8.77 µM | [8] 5.21 µM
inactive: [1] | [2] | [3] | [4]

CC(O)CO (stereo not given)
inactive: [2] | [3] | [4]

O=C(O)c1ccccc1C(c1ccc(O)cc1)c1ccc(O)cc1
active: [5] 0.427 µM
inactive: [2] | [4] | [10] | [6] | [7]

O=C(O)Cc1cc(I)c(Oc2cc(I)c(O)c(I)c2)c(I)c1
inactive: [1] | [2] | [4] | [10]

O=[N+]([O-])c1ccc(O)cc1
inactive: [1] | [2] | [4]

CN1CCC[C@H]1c1cccnc1
inactive: [1] | [2] | [4] | [10]

CCN(CC)CCNc1ccc(CNC=O)c2sc3ccc(OC)cc3c(=O)c12
inactive: [1] | [2] | [4]

ClC1=C(Cl)C(Cl)(Cl)C(Cl)=C1Cl
inactive: [1] | [2] | [4]

OCCC(F)(F)C(F)(F)C(F)(F)C(F)(F)C(F)(F)C(F)(F)C(F)(F)C(F)(F)F
inactive: [1] | [2] | [4] | [10] | [6] | [7]

Cc1ccc(S(=O)(=O)O)c(C)c1
active: [2] 56.2 µM
inactive: [2] | [4]

CCCCCCCC(=O)O
inactive: [5] | [2] | [4] | [10]

COCC(C)O (stereo not given)
inactive: [2] | [4] | [8]
active: [1] 3.69 µM

NC(=O)N1C(=O)C(C(=O)c2cc(Cl)cs2)c2cc(F)c(Cl)cc21 (stereo not given)
inactive: [2] | [4] | [6] | [7]
active: [1] 25 µM

Cc1oc(-c2ccccc2)nc1CCOc1ccc(C[C@H](Nc2ccccc2C(=O)c2ccccc2)C(=O)O)cc1
inactive: [1] | [2] | [4] | [7]
active: [6] 45.4 µM

COCC(C)OCC(C)O (stereo not given)
inactive: [5] | [2] | [10] | [6] | [7]

CCC(C)(C)C1CCC(O)CC1 (stereo not given)
active: [1] 16.4 µM and 12.9 µM | [4] 59.3 µM
inactive: [2] | [4]

CCCOC(=O)c1ccc(O)cc1
active: [2] 31.2 µM | [4] 38.4 µM | [10] 16.7 µM
inactive: [1]

CC[C@H](c1ccc(O)cc1)[C@@H](CC)c1ccc(O)cc1
inactive: [6] | [7]
active: [5] 0.00229 µM | [3] 8.83 µM | [6] 35.6 µM

Source: PubChem BioAssay (EPA / NIEHS)
